Calls of active or inactive are those of the source. How the calls were made is not given here.

Chain of Pantothenate synthetase (Mycobacterium tuberculosis (strain ATCC 25618 / H37Rv)) (P9WIL5 whole entry, looked up): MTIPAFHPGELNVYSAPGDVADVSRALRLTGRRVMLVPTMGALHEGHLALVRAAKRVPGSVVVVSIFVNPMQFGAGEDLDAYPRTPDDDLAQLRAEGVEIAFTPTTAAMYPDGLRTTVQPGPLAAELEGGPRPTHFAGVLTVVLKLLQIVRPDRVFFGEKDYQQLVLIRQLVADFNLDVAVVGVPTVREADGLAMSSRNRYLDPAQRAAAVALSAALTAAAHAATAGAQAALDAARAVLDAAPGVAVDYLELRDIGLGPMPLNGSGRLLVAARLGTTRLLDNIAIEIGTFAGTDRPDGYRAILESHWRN

This experiment addresses Pantothenate synthetase (Mycobacterium tuberculosis (strain ATCC 25618 / H37Rv)) (UniProt P9WIL5). In words: Recombinant Mtb pantothenate synthetase (PanC) inhibitors, coupled enzyme, confirmatory (AID 375).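 Further: 0% = full reaction with vehicle and 100% = no enzyme background.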 To be noted: coupled enzyme assay; at 10 µM, stronger effect = higher value.
In general, inhibition refers to the share of the control response that was lost under treatment. As to `O=C(Nc1ccc(N2CCN(Cc3ccccc3Cl)CC2)cc1)c1cccnc1`, the inhibition is 4% (inactive).

Regarding `Cc1ccc(C(=O)Nc2nc3c(s2)CCCC3)o1`, the inhibition was 2% (inactive). With `Cc1[nH]c2ccc(F)cc2c(=O)c1SC(F)(F)C(F)C(F)(F)F` (stereo not drawn), the inhibition was 1% (inactive).

For the compound `O=C(COc1ccccc1Cl)N1CCCC1`, the inhibition was 2% (inactive).

With `O=C(CCCCCn1c(=O)[nH]c2ccsc2c1=O)N1CCCCC1`, the inhibition is 5% (inactive). As for `COc1ccc(N2Cc3ccccc3C2)cc1Cl`, the figure is 0% (inactive); as for `COc1ccc(S(=O)(=O)NCC(c2cccnc2)N2CCN(c3ccc(F)cc3)CC2)cc1C` (stereo not drawn), 0% (inactive); as for `Cc1cc(C)cc(N2C(=O)C3C4C=CC(C4)C3C2=O)c1` (stereo not drawn), 0% (inactive). As for `COCCNC(=O)c1ccc(CS(=O)(=O)c2c(Cl)cccc2Cl)o1`, the figure is 0% (inactive); as for `Cc1cccc(Cn2c(SCC(=O)Nc3ccccc3)nc3c2c(=O)[nH]c(=O)n3C)c1`, 3% (inactive); as for `CC(=O)N1CN(C2CCCC2)Cc2c1sc1c2CCCC1`, 0% (inactive).

In the case of `CCCn1nc(NC(=O)c2cccs2)c2cc3cc(OC)ccc3nc21`, the inhibition is 0% (inactive). Regarding `CC(=O)OC1CSc2nc3ccccc3n2C1` (stereo not drawn), the inhibition was 0% (inactive). As to `COc1ccc(C2=CC(=O)OC3(CCCCC3)O2)cc1`, the inhibition is 0% (inactive). As for `CCOC(=O)CSc1nc2ccccc2n2cnnc12`, the inhibition is 0% (inactive). As to `COc1ccc(C(=O)NCCn2ccc3ccccc32)c(OC)c1`, the inhibition is 5% (inactive). Take `COC(=O)c1sc(N2C(=O)C(O)=C(C(=O)c3ccc(C)o3)C2c2ccc(F)cc2)nc1C` (stereo not drawn): the inhibition is 8% (inactive). With `CCOc1ccc(C(=O)Cc2ccc3oc(C(=O)O)cc3c2)c(O)c1`, the inhibition is 7% (inactive). As for `Cc1ccc(C)c(OCCCC(C)(C)C(=O)O)c1`, the figure is 0% (inactive); as for `CCOC(=O)c1c(C)c(C(=O)NCC2CCCO2)c(C)n1C` (stereo not drawn), 7% (inactive). With `O=C(O)c1cc(-c2ccccc2Cl)n[nH]1`, the inhibition is 2% (inactive). As for `CC(=O)NCCn1ccc2ccccc21`, the inhibition is 0% (inactive).

Consider `COc1cc2[nH]c3c(=O)n(CCN(C(C)C)C(C)C)cnc3c2cc1OC`, for which the inhibition is 10% (inactive).
